For 17 compounds, composite z-score and z-score results are on record in PubChem BioAssay.

Experiment [1] deals with XIP peptide (Xip251-270) binding. The experiment is described as follows: XIP fragment 251-270 binding compounds – biochemical, small-molecule microarray, fluorescence 635/667 nm, 0.1 µg/mL protein, primary screen (AID 1182). The conditions noted are these: fluorescent protein binding, 635 nm, higher = more signal, called active from +8 up or from −8 down.
The test system of experiment [2] is XIP peptide (Xip251-270). The experiment is described as follows: compounds binding XIP fragment 251-270 – biochemical, small-molecule microarray, fluorescence 635/667 nm, 0.5 µg/mL protein, primary screen (AID 1183). As to conditions: fluorescence 635 nm, higher = more signal.
Experiment [3] is described as follows: blood-stage malaria parasite viability loss – strain 3D7, DAPI fluorescence, 100 nL, primary screen (AID 1184).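 Also: parasites grown inside human red blood cells in medium with human serum.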 As to conditions: P. falciparum 3D7 growth, 3 d, higher = more signal.
Experiment [4] has as its target Homeobox protein Hox-A13 (Mus musculus) (UniProt Q62424). Description: disruptors of Hoxa13 oligonucleotide interaction – biochemical, fluorescence polarization, labeled oligonucleotide, primary screen (AID 1185). As to conditions: Hoxa13:DNA binding, 15 min, higher = more signal, called active from +8 up or from −8 down.
A short description of experiment [5]: blockers of DNA damage checkpoint Chk1 activation – imaging, HeLa, hydroxyurea, phospho-Chk1 antibody, percent positive cells, primary screen (AID 1186). As to conditions: hydroxyurea-induced phospho-Chk1 immunofluorescence imaging, higher = more signal.
Experiment [6] in a line: blockers of DNA damage checkpoint Chk1 activation – imaging, HeLa, hydroxyurea, phospho-Chk1 nuclear intensity, primary screen (AID 1187). The conditions noted are these: hydroxyurea-induced phospho-Chk1 immunofluorescence imaging, higher = more signal.

Active and inactive are the calls of the source. Unless noted, no rule for the calls is given here.

Sequence of Homeobox protein Hox-A13 (Mus musculus) (Q62424 whole entry, looked up): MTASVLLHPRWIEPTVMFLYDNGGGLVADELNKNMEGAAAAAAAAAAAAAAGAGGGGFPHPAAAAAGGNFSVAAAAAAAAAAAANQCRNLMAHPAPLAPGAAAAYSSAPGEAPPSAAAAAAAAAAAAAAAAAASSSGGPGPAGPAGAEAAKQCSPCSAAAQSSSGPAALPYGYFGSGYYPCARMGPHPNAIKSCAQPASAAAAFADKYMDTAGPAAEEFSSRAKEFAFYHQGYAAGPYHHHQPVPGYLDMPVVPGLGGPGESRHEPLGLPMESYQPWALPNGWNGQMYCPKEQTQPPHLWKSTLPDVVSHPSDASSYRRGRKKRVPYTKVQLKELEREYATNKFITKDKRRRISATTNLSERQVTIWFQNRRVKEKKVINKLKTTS

As to `C=CCC(OC(C)=O)[C@@H]1[C@@H](N(Cc2ccc(-c3ccccc3)cc2)C(=O)c2cccc3ccccc23)c2cc(OCCCO)ccc2N1C(=O)Cc1ccc2ccccc2c1` (some centres not stated), the composite z-score in experiment [1] was -0.366 (inactive); in experiment [2], 0.579. The z-score in experiment [3] is -0.171; in experiment [4], -1.26 (inactive); in experiment [5], -0.8 (inactive); in experiment [6] it was -0.493 (inactive).
In the case of `COCCOC(=O)N1C(=O)[C@@]2(c3cc(C#CC4=CCCCC4)ccc31)[C@H](C(=O)N1CCN(c3ncccn3)CC1)[C@H]1C(=O)O[C@H](c3ccccc3)[C@H](c3ccccc3)N1[C@@H]2c1ccc(O)cc1`, the results for the composite z-score in experiment [1] and in experiment [2] were 0.481 (inactive) and 0.685, respectively. The z-score in experiment [3] was -1.29; in experiment [4], 0.446 (inactive); in experiment [5] it was 0.247 (inactive); in experiment [6], 0.0658 (inactive).
For the compound `Cc1ccc(S[C@]2(C(=O)NC3CC3)CC(=O)N(Cc3ccccc3Cl)[C@@H]2c2ccc(CO)cc2I)cc1`, the results for the composite z-score in experiment [1] and in experiment [2] were 0.98 (inactive) and 0.824, respectively. The z-score in experiment [3] is 0.287; in experiment [4], -1.54 (inactive); in experiment [5] it was 0.159 (inactive); in experiment [6], 0.858 (inactive).
Regarding `C=CCNC(=O)[C@H]1[C@@H]2C(=O)O[C@@H](c3ccccc3)[C@@H](c3ccccc3)N2[C@@H](c2ccccc2OCCO)[C@]12C(=O)N(C(=O)OCCOC)c1ccc(C#CC3=CCCCC3)cc12`, the composite z-score in experiment [1] was 0.234 (inactive); in experiment [2] it was 0.719. Moreover, the z-score was -2.12 in experiment [3], 0.724 (inactive) in experiment [4], 0.557 (inactive) in experiment [5] and 1.47 (inactive) in experiment [6].
As for `CC(C)CN1C(=O)[C@@]2(c3ccc([N+](=O)[O-])cc3)CC(=O)N(CC34CC5CC(CC(C5)C3)C4)[C@@H]2c2ccc(CO)cc21`, the results for the composite z-score in experiment [1] and in experiment [2] were 0.141 (inactive) and -0.0737, respectively. Also, the z-score in experiment [3] is -1.14; in experiment [4], 0.944 (inactive); in experiment [5], 0.016 (inactive); in experiment [6], -0.164 (inactive).
As for `COCCOC(=O)N1C(=O)[C@@]2(c3cc(C#CC4=CCCCC4)ccc31)[C@H](c1ccccc1OCCO)N1[C@H](c3ccccc3)[C@H](c3ccccc3)OC(=O)[C@H]1[C@@H]2C(=O)N1CCc2cc(OC)c(OC)cc2C1`, the composite z-score in experiment [1] was 3.26 (inactive); in experiment [2], 0.717. Besides, the z-score is -1.68 in experiment [3], 2.38 (inactive) in experiment [4], 0.0575 (inactive) in experiment [5] and 0.139 (inactive) in experiment [6].
In the case of `C=C(CCCC)/C(=C/C[C@@H](OC(C)=O)c1ccc(CO)o1)c1cc(C(=O)OC)ccc1OC`, the composite z-score in experiment [1] is 0.207 (inactive); in experiment [2] it was 0.778. Moreover, the z-score was -0.597 in experiment [3], -4.83 (inactive) in experiment [4], 0.19 (inactive) in experiment [5] and 0.471 (inactive) in experiment [6].
As for `COc1ccc([Si](C)(C)[C@H]2[C@H](CCn3cc(CCO)nn3)O[C@@]3(C(=O)N(Cc4ccc(N5C(=O)c6cccc7cccc5c67)cc4)c4ccccc43)[C@@H]2C)cc1`, the composite z-score is 0.146 (inactive) in experiment [1] and 0.625 in experiment [2]. The z-score is -2.28 in experiment [3], -3.7 (inactive) in experiment [4], -0.771 (inactive) in experiment [5] and -0.923 (inactive) in experiment [6].
As for `CC(C)CNC(=O)[C@@H]1c2ccccc2C(=O)N(Cc2cc(F)cc(C(F)(F)F)c2)[C@H]1c1ccc(CO)cc1`, the composite z-score in experiment [1] was 1.02 (inactive); in experiment [2], 0.891. For the same compound, the z-score in experiment [3] is 0.204; in experiment [4], -3.02 (inactive); in experiment [5], -0.478 (inactive); in experiment [6] it was -0.515 (inactive).
Take `COCCCNC(=O)[C@@]1(Sc2ccc(C)cc2)CC(=O)N(C2Cc3ccccc3C2)[C@@H]1c1ccc(CO)cc1I`: the values for the composite z-score in experiment [1] and in experiment [2] were 0.0203 (inactive) and -0.314, respectively. The z-score in experiment [3] is 0.701; in experiment [4] it was -2.28 (inactive); in experiment [5] it was 0.542 (inactive); in experiment [6] it was 0.94 (inactive).
In the case of `CN(C)CCCN1C(=O)[C@@]2(c3ccc([N+](=O)[O-])cc3)CC(=O)N(CC34CC5CC(CC(C5)C3)C4)[C@@H]2c2ccc(CO)cc21`, the composite z-score is -0.0347 (inactive) in experiment [1] and 0.35 in experiment [2]. Also, the z-score in experiment [3] is -0.428; in experiment [4], -2.47 (inactive); in experiment [5] it was -0.411 (inactive); in experiment [6], -0.112 (inactive).
For the compound `CN1C(=O)C2C=CC(C(O)C3CCCCC3)N(N3CCCCC3)C2C1=O` (configuration not stated), the composite z-score in experiment [1] was 0.269 (inactive); in experiment [2], 0.803. The z-score is -0.151 in experiment [3], -3.82 (inactive) in experiment [4], 0.796 (inactive) in experiment [5] and 0.332 (inactive) in experiment [6].
For the compound `COC(=O)C1(Cc2ccccc2)C=C2C(=C(c3ccccc3)C(=O)C2C)CN1` (configuration not stated), the composite z-score in experiment [1] was -0.401 (inactive); in experiment [2], 0.691. The z-score in experiment [3] is -0.246; in experiment [4], -9.2 (active); in experiment [5], 0.222 (inactive); in experiment [6], 0.532 (inactive).
On to `CCOC(=O)C[C@H]1[C@H](OC(=O)Cc2ccc3c(c2)OCO3)[C@@H](NC(=O)C2CCCCC2)c2cc(OCCCO)ccc2N1C(=O)c1ccc2ccccc2n1`, for which the composite z-score in experiment [1] is 1.35 (inactive); in experiment [2], 0.639. In addition, the z-score is -2.04 in experiment [3], -3.76 (inactive) in experiment [4], 0.404 (inactive) in experiment [5] and -0.0148 (inactive) in experiment [6].
As for `CO[C@H]1O[C@H](CO)[C@@H](OC(=O)Nc2ccccc2-c2ccccc2)[C@H](OC(=O)Nc2ccc3c(c2)OCO3)[C@@H]1OC(=O)Nc1ccc2c(c1)OCO2`, the composite z-score is 0.882 (inactive) in experiment [1] and 0.801 in experiment [2]. The z-score in experiment [3] is -2.17; in experiment [4], -3.65 (inactive); in experiment [5] it was -0.0753 (inactive); in experiment [6] it was 0.24 (inactive).
Consider `COCCCNC(=O)[C@@H]1c2ccccc2C(=O)N(Cc2ccccc2C(F)(F)F)[C@H]1c1ccc(CO)cc1`, for which the composite z-score in experiment [1] is 0.348 (inactive); in experiment [2] it was -0.149. Moreover, the z-score was 0.226 in experiment [3], -1.82 (inactive) in experiment [4], -0.477 (inactive) in experiment [5] and -0.593 (inactive) in experiment [6].
Regarding `CC(C)c1ccc(NN2C(C(O)c3ccco3)C=CC3C(=O)N(c4ccccc4)C(=O)C32)cc1` (configuration not stated), the composite z-score in experiment [1] is 0.938 (inactive); in experiment [2] it was 0.849. Moreover, the z-score was -0.107 in experiment [3], -3.14 (inactive) in experiment [4], -0.881 (inactive) in experiment [5] and -1.03 (inactive) in experiment [6].
